Results from PubChem BioAssay (Tox21).
Results filed as inconclusive are left out. Entries that show only a call come without a potency. Active and inactive are the calls of the source. Unless noted, calls come from the whole dose curve; as a rule, active = well fitted curve in the direction sought with a large enough effect in the repeat runs; inconclusive = weak or mixed curves; inactive = no such curve, though single readings can be large; an effect the other way counts as inactive or inconclusive.

Legend:
[1] = qHTS assay to identify small molecule agonists of the RXR signaling pathway - cell viability counter screen (AID 1159529); note: nearly all actives have a fitted effect of over 50% in size; note: potency is the fitted concentration of half-maximal effect
Procedure, shortened: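 Counter screen: CellTiter-Glo luminescence. Cells: RXR-alpha-UAS-bla HEK 293T. Medium: 2% charcoal-stripped FBS. Treatment: 16 h, 37 C. Reagent incubation: 30 min, RT.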

[2] = qHTS assay to identify small molecule antagonists of the retinoid acid receptor (RAR) signaling pathway - cell viability counter screen (AID 1159551); note: nearly all actives have a fitted effect of over 35% in size; note: potency is the fitted concentration of half-maximal effect
Procedure, shortened: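 Cytotoxicity counter screen in C3RL4 cells: 6 h compound exposure with 1 uM retinol (final), viability from cellular ATP by luminescence.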

[3] = qHTS assay to identify small molecule antagonists of the retinoic acid receptor (RAR) signaling pathway (AID 1159552; note: nearly all actives have a fitted effect of over 50% in size; note: potency is the fitted concentration of half-maximal effect)
Procedure, shortened: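 Antagonism of retinol-induced RARE reporter activity was measured in C3RL4 cells. Exposure to compounds and 1 uM final retinol lasted 6 hr at 37 C, with luminescence as endpoint.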

[4] = biological target: Luciferin 4-monooxygenase (Photinus pyralis) (UniProt P08659); test: qHTS assay to identify small molecule inhibitors of firefly luciferase (AID 1224835); note: nearly all actives have a fitted effect of over 25% in size; note: potency is the fitted concentration of half-maximal effect
Procedure, shortened: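 Quantitative HTS format; KM concentrations of both substrates. Purified P. pyralis FLuc activity quantified from luminescence images.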

[5] = qHTS assay to identify small molecule agonists of the constitutive androstane receptor (CAR) signaling pathway - cell viability counter screen (AID 1224836); note: nearly all actives have a fitted effect of over 45% in size; note: potency is the fitted concentration of half-maximal effect
Procedure, shortened: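 Double-stable HepG2 hepatoma cells (hCAR plus CYP2B6-2.2kb) are treated for 23 h at 37 C with test compounds in 15-point concentration series. PK11195 at 0.75 uM final is co-added. Cell viability is quantified by CellTiter-Fluor.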

[6] = biological target: Nuclear receptor subfamily 1 group I member 3 (Homo sapiens) (UniProt Q14994); test: qHTS assay to identify small molecule agonists of the constitutive androstane receptor (CAR) signaling pathway (AID 1224839);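 note: HepG2 cells stably carrying human CAR and a CYP2B6 luciferase reporter; series mostly up to about 92 µM; nearly all actives have a fitted effect of over 15% in size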
Procedure, shortened: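 Readout: firefly luciferase luminescence via ONE-Glo. System: HepG2 double-stable for hCAR and CYP2B6-2.2kb. Conditions: 15-point compound titration, PK11195 at 0.75 uM final, 24 h incubation.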

[7] = qHTS assay to identify small molecule antagonists of the estrogen related receptor signaling pathway with the pleiotropic PPARgamma coactivator (PGC) from Tox21 10K library - cell viability counter screen (AID 1224840; active = well fitted cell-killing curve with a large enough effect in the repeat runs, not every such curve was filed as active; note: nearly all actives have a fitted effect of over 40% in size; note: potency is the fitted concentration of half-maximal effect)
Procedure, shortened: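 Step one, plate 2,000 PGC/ERR cells per well; step two, incubate 6 h at 37 C/5% CO2; step three, pin-transfer compounds; step four, incubate 17.5 h; step five, add CellTiter-Fluor and read fluorescence after 30 min.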

[8] = qHTS assay to identify small molecule agonists of the estrogen related receptor signaling pathway with the pleiotropic PPARgamma coactivator (PGC) from Tox21 10K library (AID 1224842); note: nearly all actives have a fitted effect of over 15% in size
Procedure, shortened: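 PGC/ERR reporter cells (NTP line) were seeded 2,000 per well, rested 6 h at 37 C/5% CO2, then pin-dosed with compounds in DMSO for 18 h at 37 C; luciferase read by One-Glo luminescence after 30 min at room temperature.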

[9] = biological target: Thyrotropin receptor (Homo sapiens) (UniProt P16473); test: qHTS assay to identify small molecule agonists of the thyroid stimulating hormone receptor (TSHR) signaling pathway (AID 1224843; calls by dose curve; note: nearly all actives have a fitted effect of over 45% in size; note: potency is the fitted concentration of half-maximal effect)
Procedure, shortened: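 Cell line HEK293 with TSHR; density 800/well. Exposure 30 min RT. Readout HTRF cAMP (cAMP-d2/anti-cAMP-cryptate), 1 h RT before reading.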

[10] = qHTS assay to identify small molecule antagonists of the estrogen related receptor signaling pathway with the pleiotropic PPARgamma coactivator (PGC) from Tox21 10K library (AID 1224841; call rule not given here; note: actives are mostly falling curves and most rising ones were filed inactive; nearly all actives have a fitted effect of over 50% in size; note: potency is the fitted concentration of half-maximal effect)
Procedure, shortened: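 Antagonism in this quantitative HTS is taken from loss of luciferase signal in PGC/ERR cells. Cells (2,000/well) are treated with compounds in DMSO after a 6 h settling period and read by One-Glo luminescence after 18 h.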

[11] = biological target: Nuclear receptor subfamily 1 group I member 3 (Homo sapiens) (UniProt Q14994); test: qHTS assay to identify small molecule antagonists of the constitutive androstane receptor (CAR) signaling pathway (AID 1224838); note: nearly all actives have a fitted effect of over 40% in size; note: potency is the fitted concentration of half-maximal effect
Procedure, shortened: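 Compounds were titrated across 15 concentrations onto HepG2 cells double-stably expressing hCAR and a CYP2B6-2.2kb reporter, together with 50 nM CITCO (final). After 24 h at 37 C, luciferase activity was measured by luminescence.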

[12] = qHTS assay to identify small molecule antagonists of the estrogen related receptor (ERR) signaling pathway from Tox21 library - cell viability counter screen (AID 1224834); note: nearly all actives have a fitted effect of over 30% in size; note: potency is the fitted concentration of half-maximal effect
Procedure, shortened: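 Cytotoxicity of test substances is gauged in the same ERR cells used for the antagonist screen, after 17.5 h of compound treatment at 37 C, by CellTiter-Fluor fluorescence measured after 30 min.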

[13] = qHTS assay to identify small molecule antagonists of the constitutive androstane receptor (CAR) signaling pathway - cell viability counter screen (AID 1224837); note: nearly all actives have a fitted effect of over 45% in size; note: potency is the fitted concentration of half-maximal effect
Procedure, shortened: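 Multiplexed cytotoxicity read-out for the CAR antagonist screen: double-stable HepG2-CYP2B6-hCAR cells co-treated with 50 nM CITCO (final) and compound over 15 concentrations, incubated 23 hr, then assessed by CellTiter-Fluor fluorescence.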

[14] = qHTS assay to identify small molecule antagonists of the estrogen related receptor (ERR) signaling pathway (AID 1224819; note: potency is the fitted concentration of half-maximal effect; nearly all actives have a fitted effect of over 50% in size)
Procedure, shortened: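 Compounds dissolved in DMSO were pin-transferred onto ERR cells that had been plated 6 h earlier, and cells were then incubated 18 h at 37 C; signal was luciferase luminescence via One-Glo.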

[15] = qHTS assay to identify small molecule agonists of the estrogen related receptor (ERR) signaling pathway (AID 1224820)
Procedure, shortened: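 ERR reporter cell line (from NTP), 2,000 cells/well, incubated 6 h before compound addition, then 18 h at 37 C. Luminescence measured 30 min after One-Glo reagent at room temperature.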

[16] = qHTS assay to identify small molecule agonists of the estrogen related receptor signaling pathway with the pleiotropic PPARgamma coactivator (PGC) (AID 1224823)
Procedure, shortened: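 PGC/ERR reporter cells seeded 6 h, then exposed to compounds (23 nL in DMSO) for 18 h at 37 C. One-Glo luciferase luminescence read after 30 min at room temperature.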

[17] = qHTS assay to identify small molecule agonists of the retinoic acid receptor (RAR) signaling pathway (AID 1159553)
Procedure, shortened: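 Agonist activity was scored in C3RL4 cells bearing a retinoic acid response element luciferase construct. Cells were treated with compounds for 6 hr at 37 C, and luciferase signal was measured as luminescence.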

Chain of Luciferin 4-monooxygenase (Photinus pyralis) (P08659 whole entry, looked up): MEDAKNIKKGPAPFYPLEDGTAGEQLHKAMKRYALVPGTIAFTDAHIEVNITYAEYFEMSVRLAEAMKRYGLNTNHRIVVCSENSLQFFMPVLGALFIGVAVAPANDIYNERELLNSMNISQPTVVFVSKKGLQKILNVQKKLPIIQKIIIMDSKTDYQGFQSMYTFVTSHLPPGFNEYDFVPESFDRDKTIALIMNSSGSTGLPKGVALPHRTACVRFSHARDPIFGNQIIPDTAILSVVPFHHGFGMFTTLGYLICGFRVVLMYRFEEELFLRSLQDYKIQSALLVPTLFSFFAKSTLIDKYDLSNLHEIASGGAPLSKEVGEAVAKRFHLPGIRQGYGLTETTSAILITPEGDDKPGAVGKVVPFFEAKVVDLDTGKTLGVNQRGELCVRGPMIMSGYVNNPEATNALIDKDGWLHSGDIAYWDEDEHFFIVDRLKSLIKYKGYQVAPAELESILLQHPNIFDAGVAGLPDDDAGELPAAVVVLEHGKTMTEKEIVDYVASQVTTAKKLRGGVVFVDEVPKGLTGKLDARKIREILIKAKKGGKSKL
Chain of Thyrotropin receptor (Homo sapiens) (P16473 whole entry, looked up): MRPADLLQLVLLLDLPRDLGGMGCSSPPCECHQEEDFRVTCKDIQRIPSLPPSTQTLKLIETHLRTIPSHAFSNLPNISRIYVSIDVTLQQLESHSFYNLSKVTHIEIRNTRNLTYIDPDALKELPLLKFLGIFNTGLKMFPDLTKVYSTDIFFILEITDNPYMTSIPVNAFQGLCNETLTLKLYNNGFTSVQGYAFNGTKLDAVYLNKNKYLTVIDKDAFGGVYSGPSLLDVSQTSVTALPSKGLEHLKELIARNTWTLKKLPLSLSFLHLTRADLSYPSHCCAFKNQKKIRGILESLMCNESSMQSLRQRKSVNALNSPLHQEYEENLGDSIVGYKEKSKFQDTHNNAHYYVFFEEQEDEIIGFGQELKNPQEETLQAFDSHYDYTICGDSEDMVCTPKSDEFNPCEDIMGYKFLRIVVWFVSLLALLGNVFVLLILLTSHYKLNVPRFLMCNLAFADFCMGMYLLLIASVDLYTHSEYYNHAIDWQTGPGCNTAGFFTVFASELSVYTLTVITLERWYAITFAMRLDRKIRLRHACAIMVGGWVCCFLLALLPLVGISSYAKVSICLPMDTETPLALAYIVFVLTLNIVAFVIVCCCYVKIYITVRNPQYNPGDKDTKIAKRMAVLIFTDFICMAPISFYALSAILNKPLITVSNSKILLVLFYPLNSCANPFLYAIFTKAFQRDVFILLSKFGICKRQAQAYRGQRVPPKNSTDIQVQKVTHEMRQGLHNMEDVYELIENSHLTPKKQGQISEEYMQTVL
Chain of Nuclear receptor subfamily 1 group I member 3 (Homo sapiens) (Q14994 whole entry, looked up): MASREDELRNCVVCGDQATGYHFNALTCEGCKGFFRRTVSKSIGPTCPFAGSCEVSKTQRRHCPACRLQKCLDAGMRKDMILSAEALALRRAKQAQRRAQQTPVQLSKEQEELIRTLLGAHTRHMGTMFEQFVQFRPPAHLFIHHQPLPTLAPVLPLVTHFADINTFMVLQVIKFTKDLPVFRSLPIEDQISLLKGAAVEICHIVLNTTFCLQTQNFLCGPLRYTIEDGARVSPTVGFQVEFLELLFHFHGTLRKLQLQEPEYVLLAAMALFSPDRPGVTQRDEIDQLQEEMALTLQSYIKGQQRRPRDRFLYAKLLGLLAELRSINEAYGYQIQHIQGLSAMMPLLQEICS

Structure (SMILES) | Potency [1] | Potency [2] | Potency [3] | Potency [4] | Potency [5] | Potency [6] | Potency [7] | Potency [8] | Potency [9] | Potency [10] | Potency [11] | Potency [12] | Potency [13] | Potency [14] | outcome [15] | outcome [16] | Potency [17]
Oc1c(Cl)cc(Cl)c2cccnc12 | 0.952 µM (active) | inactive | inactive | inactive | inactive | inactive | 26.6 µM (active) | inactive | inactive |  |  |  |  |  |  |  | 
CCCCCCCCCCCCc1ccc(O)cc1 | 13.8 µM (active) | 61.1 µM (active) | 48.6 µM (active) | inactive |  |  |  |  | 27.3 µM (active) | 54.5 µM (active) |  |  |  |  |  |  | 
Cc1cc(O)c2ccccc2c1O | 15.1 µM (active) | 13.3 µM (active) | 16.8 µM (active) | inactive | inactive | inactive |  | inactive | inactive |  | 16.8 µM (active) |  |  |  |  |  | 
CCCCCCCC(=O)[O-].CCCCCCCC(=O)[O-].[Zn+2] | inactive | inactive |  | 34.7 µM (active) | inactive | inactive | inactive |  |  |  | inactive | inactive | inactive |  |  |  | 
CCN(C(=O)c1cc(C)cc(OC[C@H](C)Nc2ccncc2)c1)C(C)C | inactive | inactive | inactive | inactive | inactive |  | inactive |  | inactive |  | inactive |  | inactive |  |  |  | 
CCCCCCCCCCCCCCCCCC[N+](C)(C)Cc1ccccc1 | 4.95 µM (active) | 61.7 µM (active) | 24.6 µM (active) |  | 55 µM (active) | inactive | 55 µM (active) | inactive | 55 µM (active) |  | 49 µM (active) |  | 55 µM (active) |  |  |  | 
O=C1Cc2cc(CCN3CCN(c4nsc5ccccc45)CC3)c(Cl)cc2N1 | 23.9 µM (active) | inactive |  | inactive | inactive | inactive |  | inactive | inactive |  | inactive | 29.8 µM (active) | inactive | 20.3 µM (active) | inactive | inactive | 
O=[N+]([O-])c1cc(Cl)c(Cl)c(Cl)c1Cl | inactive | inactive |  | inactive | inactive | inactive |  | inactive | inactive |  | inactive |  | inactive |  |  |  | inactive
O=C1C=CC(=O)N1c1ccc(Cc2ccc(N3C(=O)C=CC3=O)cc2)cc1 | 17.4 µM (active) | 61.1 µM (active) | 13.7 µM (active) | 15.9 µM (active) | 54.5 µM (active) | inactive |  |  |  |  | 27.3 µM (active) |  |  |  |  |  | 
O=c1[nH]sc2cc(Cl)ccc12 | 26.8 µM (active) | inactive | inactive | 17.4 µM (active) | inactive | inactive |  | inactive | inactive |  | 0.001 µM (active) |  | inactive |  |  |  | 
COc1cc(/C=C/C(=O)O[C@H]2CC[C@]34C[C@]35CC[C@]3(C)[C@@H]([C@H](C)CCC=C(C)C)CC[C@@]3(C)[C@@H]5CC[C@H]4C2(C)C)ccc1O | inactive | inactive |  | inactive | inactive | inactive | inactive | inactive |  | inactive | inactive | inactive | inactive |  |  |  | 
